Assay outcomes (PubChem)
IL1B secr inh – blocks inflammasome-driven IL-1 beta release. activity change, % at 57.5 µM. THP-1 LPS/ATP IL-1B secretion, AlphaLISA, 16 h; hits give low values. AID 743279. 360,000 tested, 4.7% active; in the data active means activity change below about -50%; inconclusive means mostly about -30% to -49%
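Secreted IL-1B measured by AlphaLISA bead assay after 16 h compound exposure of THP-1 cells; compounds (final up to 57.5 uM) added 1 h before LPS (250 ng/mL) and ATP (1.25 mM) stimulation; lower signal means less secretion.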
TDP1 cell CPT – growth inhibition of DT40 Tdp1-/-;hTDP1 cells with camptothecin (screen for TDP1 inhibitors); chicken DT40 Tdp1-/-;hTDP1 cells + 20 nM CPT, ATP luminescence, 48 h; Potency, µM (top dose mostly 46.2 µM), for the others: top-dose activity change, negative = growth inhibition, actives largely listed as inhibitors; 420,000 tested, 12% active; AID 686979; further: potency means the concentration at half of the fitted maximal effect; nearly all actives have a fitted effect of over 55% in size
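Chicken DT40 Tdp1-/- cells complemented with human TDP1, 400 cells/well, exposed to compounds plus 20 nM camptothecin for at least 48 h at 37 C; viability read as ATP content by CellTiter-Glo luminescence.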
HT1080 IDH1KD tx – HT-1080 IDH1 knockdown cell toxicity (counter line); HT-1080 IDH1 knockdown viability, ATP luminescence, 48 h; Potency, µM (highest dose often 46.1 µM), without a hit: at the highest dose activity, negative = toxicity, actives largely listed as cytotoxic; 360,000 tested, 2% active;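 further: potency means the concentration at half of the fitted maximal effect; 0% = DMSO wells and -100% = cell-free medium wells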
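Luminescent ATP read-out (CellTiter-Glo, 10 min at room temperature) after 48 h compound exposure at 37 °C gave viability of IDH1-knockdown HT-1080 cells. Activity was normalised to DMSO and cell-free wells, then fitted as concentration-response curves.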
DT40 TDP1 no CPT – qHTS for Inhibitors of human tyrosyl-DNA phosphodiesterase 1 (TDP1): qHTS in cells in absence of CPT; DT40 Tdp1-/- hTDP1 cells, no CPT, ATP luminescence, 48 h; Potency, µM (titrated, usually from 46.2 µM), for inactives: top-dose activity change, negative = growth inhibition, actives largely listed as inhibitors; 420,000 tested, 15% active; AID 686978, 2013; further: potency means the concentration at half of the fitted maximal effect; nearly all actives have a fitted effect of over 55% in size
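A cellular qHTS used chicken DT40 cells lacking endogenous Tdp1 but carrying stably transfected human TDP1. Compounds were applied without camptothecin, and cell growth kinetics were judged by ATP-dependent luminescence after ≥48 hr.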
HT1080-NT tox – kills 2HG-producing HT-1080-NT fibrosarcoma cells. HT-1080-NT fibrosarcoma viability, CellTiter-Glo ATP luminescence, 48 h. Potency, µM (doses to about 46.1 µM), for inactives: at the top dose activity, negative = less viability, actives largely listed as cytotoxic. 360,000 tested, 1.6% active;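 further: NT is the 2HG producing partner of a matched IDH1 knockdown line; potency means the concentration at half of the fitted maximal effect; 0% = DMSO-treated cells and -100% = media-only wells without cells; nearly all actives have a fitted effect of over 55% in size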
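Toxicity toward the 2HG-producing NT line was scored as %Activity, normalised to DMSO and no-cell wells, from CellTiter-Glo luminescence after 48 hours' treatment.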
* hit, by the source's call; ? = inconclusive; / = no result shown; [ ] = another dose, or the depositor's remark. An excerpt weighted towards active compounds, which were near 19% of everything screened. Unless noted, the call rests on the fitted dose curve; in most records, active means well fitted curve in the direction sought with a large enough effect; inconclusive means small, poorly fitted or top-dose-only effect, or another doubt; inactive means no such curve, though single readings can be large; an effect the other way counts as inactive or inconclusive. Unless noted, on the % scale 0 is the no-effect control and ±100 the full control effect.

SMILES	IL1B secr inh	TDP1 cell CPT	HT1080 IDH1KD tx	DT40 TDP1 no CPT	HT1080-NT tox
COc1cccc(-c2cnc(C(O)c3ccc(SC)cc3)[nH]2)c1 (stereo not given)	15	?	-16%	16µM*	8%
O=C(NCCN1Cc2ccccc2OC(c2ccsc2)C1)c1ccc2[nH]ccc2c1 (stereo not given)	/	-2%[9.04 µM]	/	-25%	/
COc1cc(/C=N/NC(=S)N/N=C/c2cc(OC)c(OC)c(OC)c2)cc(OC)c1OC	10	4.1µM*	-1%	3.7µM*	-5%
COc1ccc(NC(C)=O)cc1NC(=O)CSc1nnc(-c2cccnc2)n1C	-4	12%	2%	14%	2%
CNC(=O)CCC(=O)Nc1ccc(C)cc1	12	2%	-2%	22%	-2%
COc1ccc([N+](=O)[O-])cc1NC(=S)NC(NC(=O)C(c1ccccc1)c1ccccc1)C(Cl)(Cl)Cl (stereo not given)	-10	?	5.8µM*	?	?
O=C(NCCO)c1nc(NCCO)c2ccccc2n1	-6	-1%	-6%	-1%	1%
CCCC(=NCCc1c(C)[nH]c2ccccc12)C1=C(O)CC(c2ccccc2)CC1=O (stereo not given)	7	0.58µM*	4.6µM*	1.3µM*	?
CC(C)(C)NCC(O)COc1ccc(Br)cc1 (stereo not given)	?	-19%	-2%	-4%	-8%
Cc1cccc(OCC(=O)O/N=C(\N)c2ccncc2)c1	3	3%	0%	-3%	-1%
Cc1cc(C(=O)NCCc2ccc(Cl)cc2)no1	-21	-9%	3%	-27%	-5%
Cc1cccn2c(=O)c(C=NCc3ccco3)c(Nc3ccc(SC(F)F)cc3)nc12	-5	26µM*	8%	?	0%
CCCOc1ccc2oc(=O)c3c(c2c1)CCCN3C(=O)CN1CCN(c2ncccn2)CC1	6	18µM*	18%	?	13%
Nc1nc(N)c2c(OCc3ccc(C(F)(F)F)cc3)cccc2n1	/	5µM*	/	3.2µM*	/
NC(Cc1cnc[nH]1)C(=O)Nc1ccc2ccccc2c1 (stereo not given)	/	-19%	/	1%	/
O=C(NC(c1ccc(F)cc1)c1ccc2ccccc2n1)C1CCN(Cc2ccc3ccccc3n2)CC1 (stereo not given)	-21	?	23µM*	18µM*	?
O=C(NCCn1cc(SCc2ccccc2Cl)c2ccccc21)c1cccs1	/	23µM*	/	?	/
COc1cccc(CNC(=O)[C@@H]2CCCN2)c1	0	4%	25%	-10%	13%
CSc1ccccc1NC(=O)CSc1nnc(Cc2ccccc2)o1	7	-22%	14%	-16%	7%
Cc1ccc(/C=C/c2onc(C)c2S(=O)(=O)N2CCC(C(=O)Nc3ccc(C)c(N(C)C)c3)CC2)cc1	/	8.2µM*	/	9.2µM*	/
OCC1(Cc2ccc(F)cc2F)CCCN(CCCc2ccccc2)C1 (stereo not given)	-55*	?	-7%	15µM*	-2%
O=C(C1CCCN(S(=O)(=O)c2cccs2)C1)N1CCN(c2ccccc2F)CC1 (stereo not given)	/	23µM*	/	15µM*	/
CCn1nnc2cc(C(=O)NCCc3ccccc3F)ccc21	-10	14%	13%	-15%	-1%
COc1ccc(C(=O)NCCn2cc(SCC(=O)Nc3ccc4c(c3)OCCO4)c3ccccc32)cc1OC	/	15µM*	/	21µM*	/
Cc1ccc(S(=O)(=O)/C=C/c2ccccc2)cc1	-76*	0%	12%	-11%	-2%
